Screens: PubChem, National Center for Advancing Translational Sciences (NCATS)
Shown are actives, neighbours in structure and some others; about 5.7% of the full set was active somewhere.
Giardia kill = Giardia lamblia killing; Giardia lamblia trophozoite viability; activity change, % at 7.66 µM, hits read low; 0.15% of 340,000 active; AID 540267; in the data active = activity change below about -80%; inconclusive = between about -30% and that limit;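 also: parasites exposed to compound for two days anaerobically before the ATP read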
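ATP-content bioluminescence gauges trophozoite survival. Cells (100/well) receive compound and incubate anaerobically for 48 hrs at 37 deg C; detection reagent follows for 15-30 min at room temperature.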
Nrf2 inh = Nrf2 pathway inhibition | A549 ARE-Fluc reporter, luciferase luminescence, 18-24 h | Potency, µM (doses to about 46 µM), usual class: inhibitors | 2.1% of 360,000 active | AID 504444; also: nearly all actives have a fitted effect of over 60% in size
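Two sequential reads on A549 ARE_Fluc cells exposed to compound for 18-24 h: a CellTiter-Fluor fluorescence read for viability, then a luciferase luminescence read for Nrf2/ARE activity.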
PI4K2A block = inhibitors of human PI4K2A | activity change, negative = inhibition, % at 76.9 µM | Q9BTU6 | 0.13% of 420,000 active | purified PI4K2A, ADP-Glo luminescence, 1 h; stronger effect = lower value; in the data active = activity change below about -50%; inconclusive = mostly about -30% to -49%
Target sequence (Q9BTU6 whole entry, looked up): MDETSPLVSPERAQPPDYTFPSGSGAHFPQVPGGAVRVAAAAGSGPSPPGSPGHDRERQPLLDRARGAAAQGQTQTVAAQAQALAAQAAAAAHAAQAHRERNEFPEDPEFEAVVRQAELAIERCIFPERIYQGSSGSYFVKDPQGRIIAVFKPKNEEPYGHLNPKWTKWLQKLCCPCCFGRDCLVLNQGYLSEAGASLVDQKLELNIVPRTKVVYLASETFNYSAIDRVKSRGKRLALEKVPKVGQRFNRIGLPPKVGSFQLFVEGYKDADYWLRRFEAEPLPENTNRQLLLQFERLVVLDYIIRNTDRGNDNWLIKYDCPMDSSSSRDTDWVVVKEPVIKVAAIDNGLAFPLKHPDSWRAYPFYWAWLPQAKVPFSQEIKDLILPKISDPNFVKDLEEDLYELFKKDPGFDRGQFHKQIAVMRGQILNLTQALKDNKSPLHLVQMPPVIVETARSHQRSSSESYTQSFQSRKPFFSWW
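Compounds are screened against recombinant PI4K2A using PI as substrate and ATP, the latter dispensed at 300 microM. Reactions run one hour at ambient temperature before ADP-Glo detection; full inhibition defined by wells lacking enzyme.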
A549 viability = kills or reduces viability of A549 cells in Nrf2 counter-screen. A549 ARE-Fluc cells, CellTiter-Fluor viability, 18-24 h. Potency, µM (highest dose often 46 µM), hits mostly inhibitors. 0.16% of 390,000 active. AID 504648
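A549 ARE-Fluc cells in 5% FBS OPTI-MEM, 5000 cells/well, rested 2 h then exposed to compounds in concentration-response for 18-24 h at 37 °C. Viability by CellTiter-Fluor fluorescence (Ex 405/Em 525) after 30 min; luciferase luminescence (BugLite, 15 min, RT) read afterwards.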
KB-3-1 cytotox = kills parental KB-3-1 adenocarcinoma cells | KB-3-1 viability, CellTiter-Glo ATP luminescence, 72 h | Potency, µM (doses to about 46.1 µM), most hits filed as cytotoxic | 1.4% of 400,000 active | AID 1347075; also: nearly all actives have a fitted effect of over 60% in size
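KB-3-1 cells, DMEM (no phenol red) + 10% FBS; compound by pin transfer, 72 h, 37 °C. Readout: CellTiter-Glo luminescence after 10 min. Data normalized, curve-fitted.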
KB-V1 cytotox = KB-V1 MDR subline cytotoxicity | Potency, µM (series often up to 46.1 µM), actives largely listed as cytotoxic | 3.4% of 400,000 active | KB-V1 MDR cells viability, CellTiter-Glo, 72 h; also: nearly all actives have a fitted effect of over 60% in size
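Cells of the MDR subline KB-V1 are plated, dosed with compound at multiple concentrations, and incubated 72 h at 37 degrees C; CellTiter-Glo is then added and luminescence read after 10 min.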
A number is an active result; 0 = inactive; ? = inconclusive; - = no result given; ! = not active in a repeat. Unless noted, calls follow the shape of the dose curve; as a rule, active = well fitted curve in the direction sought with a large enough effect; inconclusive = small, poorly fitted or top-dose-only effect, or another doubt; inactive = no such curve, though single readings can be large; an effect the other way counts as inactive or inconclusive.

SMILES | Giardia kill | Nrf2 inh | PI4K2A block | A549 viability | KB-3-1 cytotox | KB-V1 cytotox
Oc1ccc(N2CCN(c3ncnc4sc5c(c34)CCC5)CC2)cc1 | 0 | 15µM | 0 | 0 | 0 | 0
CC(=O)N(Cc1c(C)nn(-c2ccccc2)c1Cl)c1ccc(Cl)cc1 | 0 | 0 | 0 | 0 | 0 | ?
CN1CC=C2C(C#N)=C(N)C(C#N)(C#N)[C@H](c3cccc(Cl)c3)C2C1 (stereo not given in full) | 0 | - | 0 | 0 | 0 | 0
O=C(COc1cccc(Cl)c1)N1CCC(c2nc3ccccc3s2)CC1 | - | 0 | 0 | 0 | 0 | 0
O=C1CCCC2=C1C1(CCCC1)N=C(Nc1nc3cc(Cl)ccc3o1)N2 | - | ? | - | 0 | 0 | ?
Cc1ccc(C)c(S(=O)(=O)N2CCCC2CNC(=O)C(=O)NCc2ccccc2)c1 (stereo not given) | 0 | 0 | 0 | 0 | 0 | 8.2µM
c1ccc2sc(SSc3nc4ccccc4s3)nc2c1 | - | - | 0 | - | - | -
CCc1ccccc1NC(=O)C1CCN(c2nn3c(=O)cc(C)nc3s2)CC1 | - | 0 | 0 | 0 | 0 | 0
COc1ccc(OC)c(CN2C(=O)CSCC2(C)c2nnnn2C2CCCC2)c1 (stereo not given) | - | - | 0 | - | - | -
COc1ccc(C(=O)O/N=C(/c2ccccc2)c2ccncc2)cc1 | 0 | ? | 0 | 0 | 0 | 0
Cc1onc(-c2ccccc2)c1C(=O)N1CCN(Cc2ccccc2)CC1 | 0 | 0 | 0 | 0 | 0 | 23µM
Cc1ccc(-c2nnc(SCC(=O)c3ccc(O)c(O)c3)n2-c2ccc(Cl)cc2)cc1 | - | - | 0 | - | - | -
CCCCc1ccc(NC(=O)CSc2nc(=O)n(CCN(CC)CC)c3c2CCCC3)cc1 | 0 | 0 | 0 | 0 | ? | 26µM
CN(C)c1ccc(CN2CCCCCC2)cc1 | 0 | 0 | 0 | 0 | 0 | 0
Cc1ccc(-c2n[nH]c(=O)c3ccccc23)cc1S(=O)(=O)Nc1ccccc1 | 0 | ? | 0 | 0 | ? | 21µM
O=C1C(=C(c2ccccc2)N2CCOCC2)Cc2ccccc21 | - | - | 0 | - | 7.31µM | ?
O=[N+]([O-])c1cncc([N+](=O)[O-])c1Nc1cccc(O)c1 | ? | 0 | 0 | 0 | ? | 23µM
Cc1noc(C)c1CSc1nc2ccccc2nc1NS(=O)(=O)c1ccc(Cl)cc1 | 0 | 9.2µM | 0 | ? | ? | ?
CCOc1ccc(CNCc2c(C(=O)O)c(C)n(Cc3ccc(C)cc3)c2C)cc1 | - | 0 | 0 | 0 | 0 | ?
Cc1cccc(NC(=S)N(Cc2cccs2)Cc2cc3cc(C)cc(C)c3[nH]c2=O)c1 | 0 | 0 | 0 | 0 | ? | 21µM
COc1cc(OC)c(-c2c3cc(O)c(=O)cc-3oc3cc(O)c(O)cc23)cc1OC | 0 | ? | 0 | 16µM | 0 | 0
CCn1c(-c2cc(-c3ccc(C)cc3)nc3ccccc23)n[nH]c1=S | 0 | 0 | 0 | 0 | 0 | 0
CC(OC(=O)CCCSc1nc2ccccc2s1)C(=O)NC(N)=O (stereo not given) | 0 | 16.4µM | 0 | 0 | 0 | 0
Cc1cccc(N2CCN(C(=O)N3CCOCC3)CC2)c1C | 0 | 0 | 0 | 0 | 20.6µM | ?
Cc1ccc(-c2c(C(=O)N(C)Cc3ccccc3)oc(=O)c3ccccc23)cc1 | 0 | 0 | 0 | ? | 18.4µM! | 4.61µM!
SMILES | Giardia kill | Nrf2 inh | PI4K2A block | A549 viability | KB-3-1 cytotox | KB-V1 cytotox
CCOc1ccc(NC(=O)CSc2nc(=O)n(Cc3cccnc3)c3c2CCC3)cc1 | 0 | 0 | 0 | 0 | 0 | 0
CCOc1ccc(NC(=O)c2cnn3c2NC(c2ccccc2)=CC3c2cccc(OC)c2OC)cc1 (stereo not given) | - | 0 | 0 | 0 | 0 | 0
CC(=O)c1c(C)[nH]c(C(=O)OCC(=O)Nc2cc(S(=O)(=O)N3CCCC3)ccc2Cl)c1C | 0 | 20.6µM | 0 | 0 | ? | 13µM
COc1ccc(CN2CC[C@H]3C=CC[C@@H](C(=O)NC4CCCCC4)[C@H]3C2=O)cc1OC | - | - | - | - | 0 | 0
Cc1ccc(-c2nc(NC(=O)CSc3nnc4scc(-c5ccccc5)n34)ns2)cc1 | 0 | 21µM | 0 | ? | 0 | 0
O=C(Nc1ccccc1Cl)N1CCN(c2ccccn2)CC1 | 0 | ? | 0 | 0 | ? | 16µM
COc1ccc(-n2c(-c3ccc(Br)cc3)c[n+]3c2CCCCC3)cc1 | 0 | ? | 0 | 0 | 3.7µM | 0
CN(c1cccc(Cl)c1)S(=O)(=O)c1cccc(C(=O)NCc2ccncc2)c1 | 0 | ? | 0 | 0 | 0 | 0
